Data reported in the supplement of paper PMC6555819.

Test system: PPARg:RXRa DBDmut IVT, anti-RXR (DBD mutation: RXRa K156A/R161A, NR concentration 270 nM, RXRa partner concentration 90 nM)
Test: PBM binding z-score (relative to random genomic background probes); higher = stronger binding; sequences stand for … in GC…GCGATTGACAGCGTAGAATGAAGG
Outline: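 Probes were double-stranded and carried 34-nt variable regions with direct-repeat seeds, single-nucleotide variants, half-site ablations and random human genomic background sequences, printed on custom Agilent 4×180K protein-binding microarrays. Arrays were incubated 1 h with ligand-free nuclear receptor dimers in PBS pH 7.4, 2% milk, 0.02% Triton X-100, 1 mM DTT, 0.2 mg/mL BSA and 0.4 mg/ml salmon testes DNA. Antibodies against each partner (one per run) detected binding, and scanned fluorescence was regression-normalized. Binding z-scores use the random background probes as reference.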

Compared with CTGAGTAGGTTACGAGGGGGCATTCAGTGCGAAT, TCGAGTAGTTTACGGGGGCATTCAGGGATGAAGA is lower in PBM binding z-score: 6.01 for the first, 2.03 for the second.

Compared with CTCTGTAGGTTAAGGGGGTCATTCAGTTTGAAAG, CTATGTAGGTTAAGGGGGGCATTCAGTTTGAAAG is higher in PBM binding z-score: 5.92 for the first, 7.45 for the second.

First: CTATGCAGGTTAAGGGGGTCATTCAGTTTGAAAG
Second: CCGAGTAGGTTACGAGAGGGCATTCAGTGCGAAT
The PBM binding z-score of the first is higher: 4.72 for the first, 4.61 for the second.

Going from CTATGTAGGTTAAGGGGGTCGTTCAGTTTGAAAG to CTATGTCGGTTAAGGGGGTCATTCAGTTTGAAAG, the PBM binding z-score falls from 7.46 to 4.49.

First: TCGAGGAGGTTACGGGGGCATTCAGGGATGAAGA
Second: TCGAGTAGGTTACAGGGGCATTCAGGGATGAAGA
The PBM binding z-score of the first is lower: 3.43 for the first, 3.72 for the second.

Compared with TCGAGTAGGTTACGGGGGCATTTAGGGATGAAGA, CTATCTAGGTTAAGGGGGTCATTCAGTTTGAAAG is higher in PBM binding z-score: 5.1 for the first, 7.65 for the second.

Compared with CTATGTAGGTTAAGGGGGTCATTCAATTTGAAAG, CCGAGTTGGTTACGAGGGGGCATTCAGTGCGAAT is lower in PBM binding z-score: 7.02 for the first, 0.938 for the second.

First: CTATGTATGTTAAGGGGGTCATTCAGTTTGAAAG
Second: TCGAGTAGGTTACCGGGGCATTCAGGGATGAAGA
The PBM binding z-score of the first is higher: 4.85 for the first, 3.7 for the second.

First: TCTAGTAGGTTACGGGGGCATTCAGGGATGAAGA
Second: TCGAGTAGGTTACGGGGCCATTCAGGGATGAAGA
The PBM binding z-score of the first is higher: 6.73 for the first, 3.76 for the second.

First: CCGGGTAGGTTACGAGGGGGCATTCAGTGCGAAT
Second: TCGAGTAGGTTACGGGGGCATTCAAGGATGAAGA
The PBM binding z-score of the first is lower: 1.95 for the first, 4.93 for the second.

First: CTAAGTAGGTTAAGGGGGTCATTCAGTTTGAAAG
Second: TCGAGTAGCTTACGGGGGCATTCAGGGATGAAGA
The PBM binding z-score of the first is higher: 7.83 for the first, 1.25 for the second.

Going from TCGAGTAGGTTACGGGGGCATTCACGGATGAAGA to CTATGTAAGTTAAGGGGGTCATTCAGTTTGAAAG, the PBM binding z-score falls from 5.07 to 3.56.

Going from CTATGTAGGTTATGGGGGTCATTCAGTTTGAAAG to TCGAGTAGGTTACGGGGGCATTCCGGGATGAAGA, the PBM binding z-score falls from 7.32 to 4.92.

First: CTATGTAGGTTAAGGGGGTCATTCACTTTGAAAG
Second: TCGAGTAGGTTATGGGGGCATTCAGGGATGAAGA
The PBM binding z-score of the first is higher: 7.7 for the first, 3.92 for the second.

First: CCGAGTAGGATACGAGGGGGCATTCAGTGCGAAT
Second: CTATGTAGGTTAAGGGGGTCATTCAGTTTGAAAG
The PBM binding z-score of the first is lower: 0.37 for the first, 7.67 for the second.

Going from TCGAGTAGGTTACGGGGGCGTTCAGGGATGAAGA to TCGAGTAGGTTACGGGGGCATTAAGGGATGAAGA, the PBM binding z-score rises from 4.48 to 4.98.

First: CCGAGTAGGTTATGAGGGGGCATTCAGTGCGAAT
Second: CCGAGTAGCTTACGAGGGGGCATTCAGTGCGAAT
The PBM binding z-score of the first is higher: 3.45 for the first, 0.648 for the second.

First: TCGAGTAGGTTACGGGGGTATTCAGGGATGAAGA
Second: CCGTGTAGGTTACGAGGGGGCATTCAGTGCGAAT
The PBM binding z-score of the first is higher: 4.5 for the first, 3.52 for the second.

Compared with CTATGTAGGGTAAGGGGGTCATTCAGTTTGAAAG, CTATGTAGGTTAAGGGTGTCATTCAGTTTGAAAG is higher in PBM binding z-score: 7.14 for the first, 7.72 for the second.

In the case of CCTAGTAGGTTACGAGGGGGCATTCAGTGCGAAT, the PBM binding z-score was 6.21.
